According to PubChem BioAssay AID1851 (National Center for Advancing Translational Sciences (NCATS), 2009):
The campaign covered roughly 16,000 compounds. About 5,800 (36%) were called active. Inconclusive results (about 23%) are left out. Calls follow the shape of the dose curve; as a rule, active = well fitted curve in the direction sought with a large enough effect; inconclusive = small, poorly fitted or top-dose-only effect, or effect the other way; inactive = no such curve, though single readings can be large or run the other way. Some of the results follow.

Each molecule was assayed against Cytochrome P450 2C19 (Homo sapiens) (UniProt P33261) (assay: Cytochrome panel assay with activity outcomes). Details: recombinant CYP, pro-luciferin dealkylation, luminescence, p450-cyp2c19; series mostly up to 57.1 µM.
Chain of Cytochrome P450 2C19 (Homo sapiens) (P33261 whole entry, looked up): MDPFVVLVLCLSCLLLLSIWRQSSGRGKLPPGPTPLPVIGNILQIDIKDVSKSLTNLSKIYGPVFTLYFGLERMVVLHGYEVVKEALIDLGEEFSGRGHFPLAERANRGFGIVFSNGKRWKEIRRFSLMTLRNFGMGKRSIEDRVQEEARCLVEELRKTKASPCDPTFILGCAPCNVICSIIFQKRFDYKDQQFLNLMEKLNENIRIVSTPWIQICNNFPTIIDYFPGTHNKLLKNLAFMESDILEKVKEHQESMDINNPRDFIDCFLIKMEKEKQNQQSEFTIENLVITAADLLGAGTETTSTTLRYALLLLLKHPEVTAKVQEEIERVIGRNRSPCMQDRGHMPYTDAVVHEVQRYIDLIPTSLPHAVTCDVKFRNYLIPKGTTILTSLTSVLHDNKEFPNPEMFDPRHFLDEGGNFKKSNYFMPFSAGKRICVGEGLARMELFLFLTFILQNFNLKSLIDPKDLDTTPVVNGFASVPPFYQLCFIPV
% is scaled to controls: 0 for no effect and ±100 for the full control effect.

| Compound | activity, negative = inhibition | AC50 |
| --- | --- | --- |
| CCOc1ccc(NC2=NCC(=O)N2Cc2cccs2)cc1 | – | 11.2 µM (active) |
| O=C(Nc1ccc2nc(-c3ccc(Br)o3)[nH]c2c1)c1ccco1 | – | 22.4 µM (active) |
| CN(C)c1ncc2nc(-c3cc(F)cc(F)c3)c(=O)n(CCC#N)c2n1 | – | inactive |
| C[N+](C)(C)CCCCCNCC12CC3CC(CC(C3)C1)C2 | – | inactive |
| O=S(=O)(c1ccccc1)N1CN2CN(C1)CN(S(=O)(=O)c1ccccc1)C2 | -18.2% [at 11.4 µM] (inactive) | – |
| CCCCC(=O)NC(Nc1cc(C)ccn1)(C(=O)OCC)C(F)(F)F (stereo not drawn) | – | 1.41 µM (active) |
| COc1ccc(-n2c(-c3ccccc3)nc(=S)c3c2CCCC3)cc1 | – | inactive |
| C[C@@H](C(=O)O)c1ccc(C(=O)c2cccs2)cc1 | – | inactive |
| CN(C)c1ncc2ncc(=O)n(C3CC3)c2n1 | – | inactive |
| CC(=O)Nc1ccc(N2C(=O)CC(c3ccccc3)CC2=O)cc1 | – | inactive |
| COc1ccc(-n2c(=O)c(-c3ccccc3)nc3cnc(N4CCOCC4)nc32)cc1 | – | inactive |
| Cc1cc(NC(=O)COc2ccc(Cl)cc2Cl)n(-c2ccccc2)n1 | – | 1.12 µM (active) |
| CCOc1ccc(N/N=C(/C#N)C(N)=O)cc1 | – | 4.47 µM (active) |
| O=c1ccc(NS(=O)(=O)c2ccc(Cl)cc2)cn1Cc1ccc(Cl)c(Cl)c1 | – | 0.251 µM (active) |
| CC(=O)NNc1nc2ccccc2s1 | – | inactive |
| CN(C)C(=O)c1ccc(-c2cncnc2NC2CCNCC2)cc1 | – | inactive |
| CN(C)CCCNc1ncnc2nc[nH]c12 | 19.7% [at 11.4 µM] (inactive) | – |
| O=C1C=C(c2cccs2)CC(c2cccs2)C1n1cnc([N+](=O)[O-])c1 (stereo not drawn) | – | 10 µM (active) |
| O=C(CN1CCc2ccccc21)NC(=O)NCc1ccco1 | – | 7.94 µM (active) |
| CO[C@H]1COC(=O)[C@H](C)NC(=O)C/C=C\[C@@H](C)[C@@H](NS(=O)(=O)c2ccc(C)cc2)COC(=O)C/C=C\[C@@H]1C | 24.1% [at 11.4 µM] (inactive) | – |
| COCCN1CN=C(Nc2nc3ccccc3o2)NC1 | – | inactive |
| O=C(Cc1ccc(Cl)cc1)Nc1cccc(-c2nnc(-c3ccco3)o2)c1 | – | 0.0158 µM (active) |
| O=C(O)[C@H]1[C@H](C(=O)O)[C@H](C(=O)O)C[C@@H]1C(=O)O | 24.8% [at 11.4 µM] (inactive) | – |
| CCOc1ccc(-c2nnc(-c3ccncc3)o2)cc1 | – | 0.112 µM (active) |

| Compound | activity, negative = inhibition | AC50 |
| --- | --- | --- |
| COc1ccccc1CNC(=O)CSc1nc2nc(C)cc(C)n2n1 | – | 10 µM (active) |
| CCOC(=O)COc1cc(OCC(=O)OCC)c2c(=O)cc(-c3ccccc3)oc2c1 | – | 14.1 µM (active) |
| Cc1cc(NC(=O)c2ccccc2Cl)c(C(C)C)cc1O | – | 3.98 µM (active) |
| COc1ccc(C(C(=O)NC2CCCC2)N(Cc2ccc(F)cc2)C(=O)c2ccn[nH]2)cc1OC (stereo not drawn) | – | 10 µM (active) |
| CCCc1cc2c(n1CCc1ccc(Cl)cc1)C(C)C1CN(C(=O)c3ccccc3)C(C)(C(=O)OC)C21 (stereo not drawn) | – | 6.31 µM (active) |
| O=S(=O)(c1ccc(Cl)cc1)c1cnc(-c2cccnc2)nc1-c1ccccc1 | – | 2.82 µM (active) |
| CCSc1nnc(-c2ccc(Cl)cc2)c2ccccc12 | – | 6.31 µM (active) |
| CCn1c(CCNC(=O)c2ccccc2Cl)n[nH]c1=S | – | inactive |
| Cc1ccccc1OCC(=O)N/N=C1\CCOc2c(C)cccc21 | – | inactive |
| NC(=O)Nc1n[nH]c(-c2ccccc2)n1 | 13.8% [at 11.4 µM] (inactive) | – |
| CCCNc1c(F)c(F)c2c(C)c3ccccc3nc2c1F | – | 10 µM (active) |
| Cc1ccccc1-c1nc(N2CCN(C)CC2)c2ccccc2n1 | – | inactive |
| Cc1ccccc1-c1cc(-c2ccccc2O)on1 | – | 4.47 µM (active) |
| O=c1ccc(NS(=O)(=O)c2ccccc2)cn1Cc1ccc(Cl)c(Cl)c1 | – | 0.2 µM (active) |
| NCC[C@H](O)C(=O)N[C@H]1C[C@@H](N)[C@@H](O[C@H]2O[C@@H](CN)[C@@H](O)[C@@H](O)[C@@H]2O)[C@@H](O)[C@@H]1O[C@H]1O[C@@H](CO)[C@@H](O)[C@@H](N)[C@@H]1O | – | inactive |
| O=C(CN1C(=O)NC2(CCCC2)C1=O)NCCC1=CCCCC1 | – | 14.1 µM (active) |
| C=CCn1c(SC(C)C(=O)NCc2ccc3c(c2)OCO3)nc2scc(-c3ccccc3)c2c1=O (stereo not drawn) | – | 2 µM (active) |
| Cc1ccc(OCC(=O)NNC(=O)c2cc3ccccc3o2)cc1 | – | inactive |
| CC[N+](CC)(CC)CCOc1cccc(OCC[N+](CC)(CC)CC)c1OCC[N+](CC)(CC)CC | 33.1% [at 25.6 µM] (inactive) | – |
| CCOc1nc(NCCc2ccc(OC)c(OC)c2)nc(NC(C)(C)CO)n1 | – | 6.31 µM (active) |
| CC(C)c1ccc(N=c2c([N+](=O)[O-])nn(-c3ccc4c(c3)OCCO4)n2O)cc1 | – | 11.2 µM (active) |
| CCc1n[nH]c(=S)n1/N=C/c1ccc2c(c1)OCO2 | – | inactive |
| O=C(CSc1nc2ccccc2s1)NNC(=S)Nc1ccc(Br)cc1 | – | 2.82 µM (active) |
| CCn1c(SCC(=O)c2ccc3ccccc3c2)nnc1-c1cccs1 | – | 0.708 µM (active) |

| Compound | activity, negative = inhibition | AC50 |
| --- | --- | --- |
| CNc1ncnc2c1ncn2[C@H]1C[C@@H](OP(=O)(O)O)[C@H](COP(=O)(O)O)O1 | – | inactive |
| CSc1nc(N)nc(SCC(=O)Nc2ccc(Cl)cc2)c1C#N | – | 0.708 µM (active) |
| COc1ccc(-n2ccnc2SCC(=O)Nc2ccc(OC)cc2OC)cc1 | – | 1.41 µM (active) |
| Oc1ccc2ccccc2c1Cc1c(O)ccc2ccccc12 | – | 0.316 µM (active) |
| Cc1ccc(SCc2ccc(C(=O)Nc3cc([N+](=O)[O-])ccc3C)cc2)cc1 | – | inactive |
| CC1(C)Cc2c(sc3nc(-c4ccccc4)n(N)c(=O)c23)CO1 | – | 25.1 µM (active) |
| CCOC(=O)C1=C(O)C(=O)N(Cc2ccccc2)C1 | – | 15.8 µM (active) |
| C[C@@H](N=C(N)N)C(=O)O | 36.5% [at 11.4 µM] (inactive) | – |
| Cc1ccccc1OCC(=O)NC(=S)Nc1ccc(N2CCOCC2)c(Cl)c1 | – | inactive |
| C=C(C)[C@@H]1CC=C(C(=O)O)CC1 | – | inactive |
| COc1ccc2[nH]cc(CCNc3nc(-c4ccc(C(=O)N(C)C)cc4)nc4ccccc34)c2c1 | – | 3.16 µM (active) |
| COc1ccc(CNc2nc3ccccc3n2Cc2ccccc2)cc1OC | – | 7.94 µM (active) |
| CCCCCCCCCCCCCCC/C=C\[C@H](O)[C@@H](NC(=O)CCCCCCCCCCCCC)OC (tested in a mixture with another compound) | – | inactive |
| CC(C)c1cc(CN(C)C)c(O)c(C(C)(C)C)c1 | -2.3% [at 11.4 µM] (inactive) | – |
| O=C1c2ccccc2C(=O)N1CCCCN(C(=O)c1cccc([N+](=O)[O-])c1)c1ccc(Cl)cc1 | – | 3.16 µM (active) |
| NC([N-]/N=C/c1ccccn1)=[S]=[Fe].O=S(=O)(O)O | -35.2% [at 11.4 µM] (inactive) | – |
| CC(=O)Nc1ccc(NC(=O)Cn2c(-c3ccc(F)cc3)cnc2SCC(=O)Nc2c(C)cccc2C)cc1 | – | 1.58 µM (active) |
| CCOC(=O)c1c2c(n3ccccc13)C(=O)c1ccccc1C2=O | 0.385% [at 11.4 µM] (inactive) | – |
| CCc1cc2c(=O)c(-c3nc4ccccc4[nH]3)coc2cc1OC(=O)N1CCOCC1 | – | 15.8 µM (active) |
| CO[C@@H]1COC(=O)CCC[C@@H](C)[C@H](OC)COC(=O)CCC[C@H]1C | 5.51% [at 11.4 µM] (inactive) | – |
| CCOC(=O)CNc1c(-c2ccccc2)nc2ccc(Cl)cn12 | – | 5.01 µM (active) |
| CCCCCn1c(=O)c(C(=O)c2ccccc2)nc2ccccc21 | – | 2 µM (active) |
| COC(=O)C/C=C\[C@@H](C)[C@@H](/C=N\OC[C@@H](O)COCc1ccco1)NS(=O)(=O)c1ccc(C)cc1 | -9.48% [at 11.4 µM] (inactive) | – |
| Cc1ccc(C(OC(=O)c2ccco2)C(=O)NC2CCCCC2)cc1 (stereo not drawn) | – | 17.8 µM (active) |

| Compound | activity, negative = inhibition | AC50 |
| --- | --- | --- |
| Cc1ccc(NC(=O)c2cc([N+](=O)[O-])ccc2NCc2cccnc2)cc1Cl | – | 0.0794 µM (active) |
| O=S(=O)(Cc1cc(Oc2ccccc2)nc(-c2ccccc2)n1)c1ccccc1 | – | 1.26 µM (active) |
| Nc1ccc(S(=O)(=O)Nc2nccs2)cc1 | 7.08% [at 25.6 µM] (inactive) | – |
| CN(C)c1oc(-c2ccccc2)nc1C#N | – | 15.8 µM (active) |
| c1ncc(-c2ccc3c(c2)OCO3)c(NCCc2cnc[nH]2)n1 | – | 0.0398 µM (active) |
| O=C1CCCC=C1[C@H](O)c1ccc([N+](=O)[O-])cc1 | -22% [at 11.4 µM] (inactive) | – |
| N[C@@H](Cc1nn[nH]n1)C(=O)O | -17.6% [at 11.4 µM] (inactive) | – |
| N#CCCn1c(=O)c(-c2ccc(Cl)cc2)nc2cnc(N3CCOCC3)nc21 | – | inactive |
| Cn1c(=O)n(CCC(=O)O)c2ccccc21 | – | inactive |
| CC1(C)O[C@H]2C[C@@H]3[C@H]4CCC5=CC(=O)CC[C@@]5(C)[C@]4(F)[C@@H](O)C[C@@]3(C)[C@@]2(C(=O)CCl)O1 | – | inactive |
| COc1ccc(Sc2ccc(NC(=O)c3ccccc3Cl)cc2C#N)cc1 | – | 2.82 µM (active) |
| Cc1cc([N+](=O)[O-])c(C)c(Br)c1C | 8.85% [at 11.4 µM] (inactive) | – |
| O=C(O)Cc1c[nH]c2ccc(O)cc12 | – | inactive |
| CCn1c(SCC(=O)Nc2ccc3c(c2)OCCO3)nc2c(c1=O)SC(C)C2 (stereo not drawn) | – | 8.91 µM (active) |
| CN(Cc1ccco1)c1ncnc2ccc(-c3cccc(C#N)c3)cc12 | – | 6.31 µM (active) |
| O=C(Cc1ccccc1)NC1CCN(S(=O)(=O)c2ccc(C(=O)O)cc2)CC1 | – | inactive |
| CN1CCN(c2ncnc3ccc(-c4cccc(NS(C)(=O)=O)c4)cc23)CC1 | – | inactive |
| c1ccc(-c2ccc(N3CCCC4(CCNCC4)C3)cc2)cc1 | – | 15.8 µM (active) |
| CCOC(=O)N1CCN(C(=O)C(C)SCc2ccccc2)CC1 (stereo not drawn) | – | inactive |
| Cc1noc(C)c1C(=O)N1CCC2(CCCN(c3ccncc3)C2)CC1 | – | inactive |
| CON1C(=O)C(=O)N(OC)C(C)(C)C1C (stereo not drawn) | – | inactive |
